Screening data deposited in PubChem BioAssay by National Center for Advancing Translational Sciences (NCATS).
The list is not random: actives were taken first. Their share in the collection is about 13%.
LASV entry inh – Lassa virus entry inhibition | Lassa virus pseudotype entry inhibition, cell reporter | Potency, µM (top dose mostly 37.9 µM), most hits filed as inhibitors | hit rate 1.2% among 300,000 | AID 540256; calls by dose curve; tested in HEK293 cells; further: nearly all actives have a fitted effect of over 50% in size
HCV inh – HCV inhibition; Huh7.5.1 HCVcc-Cre infection, luciferase reporter, 44 h; Potency, µM (top dose mostly 41.8 µM), hits mostly inhibitors; hit rate 3.4% among 340,000; AID 651820; active means well fitted inhibition curve with a large enough effect; inconclusive means small, poorly fitted or top-dose-only effect, or another doubt; inactive means no such curve, though single readings can be large or run the other way
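Seed cells (1,000/well) for 4 h; treat with compound and infect with HCVcc-Cre, moi about 0.5. Incubate 44 h, then detect luciferase activity.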
Shiga inhibitor – inhibitors of Shiga toxin in Vero cells; hit rate 9.2% among 290,000; Vero cells, Shiga toxin protein synthesis inhibition reporter; AID 2315; inhibition, % at 38.7 µM; in the data active means inhibition mostly above about 28%, no sharp cut-off; inactive means mostly below about 43%
CHX counter – affects cycloheximide protein synthesis inhibition readout, counter-screen. max response, %. AID 2314. cell reporter, cycloheximide protein synthesis inhibition counterscreen. hit rate 12% among 300,000; in the data active means max response mostly above about 13%, no sharp cut-off; inactive means mostly below about 14%; further: read at 38.3 µM for the half of the compounds with a filed dose
MARV entry inh – Marburg virus entry inhibition; hit rate 1.8% among 300,000; Marburg virus pseudotyped entry inhibition, cell reporter; Potency, µM (highest dose often 37.8 µM), most hits filed as inhibitors; AID 540276; calls by dose curve; tested in HEK293 cells
FMDV inh – foot and mouth disease virus antiviral activity | FMDV antiviral cell-based qHTS | Potency, µM (series often up to 57.9 µM), actives largely listed as inhibitors | hit rate 1.2% among 410,000; calls by dose curve; tested in HEK293T cells; further: read-out not given here; nearly all actives have a fitted effect of over 45% in size
Large screens that a line does not name were inactive.

C=CCn1c(SCC(=O)OCc2ccccc2)nc2c1c(=O)n(C)c(=O)n2C	none
CC1=NOC(=O)/C1=C/c1ccc2c(c1)OCO2	none (no result: LASV entry inh, MARV entry inh)
CCOC(=O)c1cccc(NC(=O)c2ccc(-n3cnnn3)cc2)c1	none (no result: Shiga inhibitor, CHX counter)
O=C1c2cccc3c(N4CCCCC4)ccc(c23)C(=O)N1c1ccc(O)cc1	CHX counter 18, MARV entry inh inconclusive
CCC(CC)C(=O)Nc1c2c(nn1-c1ccc(F)cc1)CS(=O)(=O)C2	LASV entry inh inconclusive
COc1ccccc1N1CCN(C(=O)c2ccccc2SCC(=O)N2CCCC2)CC1	none (no result: Shiga inhibitor, CHX counter)
C[C@H](CO)N1C[C@H](C)[C@H](CN(C)C(=O)c2ccccc2)OCc2cnnn2CCCC1=O	none (no result: LASV entry inh, HCV inh, Shiga inhibitor, CHX counter, MARV entry inh)
CCCCCCNCC1OCc2ccccc2CO1	HCV inh inconclusive
CCOC(=O)C1(Cc2cccc(Cl)c2)CCCN(C(=O)c2cccc(C)n2)C1 (stereo unspecified)	LASV entry inh inconclusive, HCV inh 18µM, MARV entry inh 7.1µM
O=C(Nc1cccc(F)c1)C1CCN(c2nnnn2-c2ccccc2)CC1	LASV entry inh inconclusive, FMDV inh 18µM
O=[N+]([O-])c1ccc(NCCOc2ccccc2Cl)nc1	HCV inh inconclusive, Shiga inhibitor 44, CHX counter 29 (no result: LASV entry inh, MARV entry inh)
Cc1ccccc1NC(=O)Cn1nc(C(=O)O)c2ccccc2c1=O	none
c1ccc(-c2cnc(CSc3ncnc4sccc34)o2)cc1	HCV inh 11µM
Cc1ccc(-c2c(=O)n(OCc3ccccn3)c3ccccc3[n+]2[O-])cc1	none (no result: LASV entry inh, HCV inh, MARV entry inh, FMDV inh)
O=C(Nc1nnc(SCC(=O)N2CCOCC2)s1)c1ccccc1	LASV entry inh inconclusive, CHX counter 22
O=C(CSc1nc2ccsc2c(=O)n1NC(=O)c1ccccc1)Nc1nccs1	Shiga inhibitor 35.5, CHX counter 41.0
OC(COc1ccccc1)CN1CCCC1 (stereo unspecified)	none (no result: LASV entry inh, MARV entry inh)
S=C(c1ccc(-c2ccc(Cl)cc2Cl)o1)N1CCCCC1	HCV inh inconclusive, Shiga inhibitor 78, CHX counter 42, MARV entry inh inconclusive
CCCCCCCCCCOC(=O)NC1CCS(=O)(=O)C1 (stereo unspecified)	none
CCN(CC)S(=O)(=O)c1ccc(N2CCOCC2)c(NC(=O)COc2ccccc2C)c1	HCV inh inconclusive (no result: LASV entry inh, Shiga inhibitor, CHX counter, MARV entry inh)
CC(=O)c1ccc(OCCCOc2cccc3cccnc23)cc1	none (no result: LASV entry inh, MARV entry inh)
CNS(=O)(=O)c1cccc(C(=O)OCC(=O)NC(C)CCc2ccccc2)c1 (stereo unspecified)	none (no result: LASV entry inh, MARV entry inh)
COc1ccc(Nc2cnn(-c3nc4ccccc4s3)c(=O)c2Cl)cc1	HCV inh inconclusive, Shiga inhibitor 76, CHX counter 48, MARV entry inh inconclusive
CCCN1CCN(C(=O)CCNC(=O)Cn2cnc3ccccc3c2=O)CC1	none
O=C1C(=O)N(CCO)C(c2ccccc2[N+](=O)[O-])/C1=C(\O)c1ccccc1 (stereo unspecified)	MARV entry inh inconclusive
COc1cc(OC)c(NC(=O)Cn2cnc3nc4c(cc3c2=O)CCCC4)cc1Cl	none (no result: HCV inh, Shiga inhibitor, CHX counter, MARV entry inh)
C[C@@H](CN=[N+]=[N-])CN1CC[C@H](NC(=O)OCc2ccccc2)CCC1=O	none (no result: LASV entry inh, MARV entry inh)
COc1ccc(NC(=O)c2c(F)c(F)c(F)c(F)c2F)cc1Cl	HCV inh inconclusive
COc1ccc(NC(=O)c2sc(SC)nc2N)cc1	CHX counter 39 (no result: FMDV inh)
COC(=O)c1scc(C#N)c1N/N=C(\C#N)S(=O)(=O)c1ccc(Cl)cc1	LASV entry inh inconclusive, HCV inh inconclusive, MARV entry inh inconclusive, FMDV inh 14.1µM
CCNC(=O)NC(=O)C(C)Oc1ccc(Br)cc1Br (stereo unspecified)	HCV inh inconclusive, Shiga inhibitor 97.9, CHX counter 63.5, MARV entry inh inconclusive
CCn1c(C)[n+](CC)c2ccc(C(=O)N(C)c3ccccc3)cc21	MARV entry inh inconclusive
O=C(Nc1ccc2sccc2c1)c1cccc(N2C(=O)CCC2=O)c1	Shiga inhibitor 91.7, CHX counter 37.2
COc1ccc(NC(=O)C2CCN(c3nc(C)nc4c3CCC4)CC2)cc1	LASV entry inh inconclusive, HCV inh 3.55µM, MARV entry inh inconclusive, FMDV inh inconclusive
C1=NCCc2c1[nH]c1ccccc21	LASV entry inh 5µM, MARV entry inh inconclusive (no result: Shiga inhibitor, CHX counter)
Cc1ccc(S(=O)(=O)NC(=O)C2(C)CCN2C(=O)C2(c3ccc(Cl)cc3)CCC2)nc1 (stereo unspecified)	none (no result: LASV entry inh, HCV inh, Shiga inhibitor, CHX counter, MARV entry inh)
O=C(O)C1=CCCNC1	MARV entry inh inconclusive (no result: Shiga inhibitor, CHX counter)
CC(C)(C)c1ccc(C(=O)c2cn[nH]c2-c2ccccc2O)cc1	Shiga inhibitor 58, CHX counter 42, MARV entry inh inconclusive
